Ba/F3 V617F tox = loss of viability in JAK2V617F-driven Ba/F3 cells; Ba/F3 EpoR-JAK2V617F viability, ATP luminescence; inhibition, % at 5.6 µM; 220,000 tested, 1.1% active;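 active means inhibition above the campaign mean plus 3 SD over all tested compounds, cut at about 24% in these data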;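 further: cytokine-independent growth of Ba/F3 cells driven by EpoR plus mutant JAK2; 0% = DMSO-treated cells and 100% = JAK inhibitor I control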
APP transl inh = APP translation inhibition. 190,000 tested, 0.82% active. inhibition, % at 2 µM. SH-SY5Y APP 5'UTR-luciferase reporter, luminescence;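 active means inhibition above a set limit, derived from the sample mean plus 3 SD, cut at about 45% in these data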
BaF3 parental = reduces parental Ba/F3 cell viability, JAK2V617F counter-screen. 220,000 tested, 1.1% active. inhibition, % at 5.6 µM. AID 1486. CellTiter-Glo ATP luminescence;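 active means inhibition above a per-campaign cutoff, the mean inhibition of all tested compounds plus 3 SD, cut at about 27% in these data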;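 further: 0% = DMSO wells and 100% = JAK Inhibitor I control wells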
aSyn 5UTR inh = MLPCN primary screen, SNCA 5' untranslated region; alpha-synuclein 5'UTR reporter, inhibitor activity; inhibition, % (tested at 7.5 µM); 300,000 tested, 0.82% active; in the data active means inhibition above about 60%;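 further: H4 neuroglioblastoma cells stably carrying SNCA 5'UTR luciferase fusion; 0% = DMSO wells and 100% = positive control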
IEC-6 tox = counter-screen for KLF5 inhibitors: cytotoxicity in IEC-6 cells. IEC-6 cytotoxicity, luminescence viability. inhibition, % at 5 µM. 290,000 tested, 0.78% active. AID 1825;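 further: 0% = plate median of test compound wells and 100% = cytotoxic reference compound wells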
KLF5 inh = suppresses KLF5 promoter-driven expression; DLD-1 KLF5 promoter-luciferase reporter, luminescence; inhibition, % at 5 µM; 290,000 tested, 0.23% active; AID 1700;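 active means inhibition above a per-plate limit of that plate's mean compound inhibition plus 3 SD, cut at about 60% in these data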;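 further: 0% = DMSO wells and 100% = LY294002 at 200 µM; higher means less KLF5 promoter-driven luciferase light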
IEC-6 tox confirm = IEC-6 cytotoxicity, confirmation assay. shares compounds with IEC-6 tox. IEC-6 rat intestinal epithelial viability, luminescence. inhibition, % at 5 µM. 1,900 tested, 63% active;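 further: 0% = vehicle and 100% = reference cytotoxic drug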
The depositor's hits bear a star; ? = inconclusive; · = not tested or not shown. In the library only some 2.2% were active in any assay of this set; here they are far more common. Unless noted, no stated cut-off is given here; in the data, active means inhibition above about 22%; inactive means the rest.

SMILES	Ba/F3 V617F tox	APP transl inh	BaF3 parental	aSyn 5UTR inh	IEC-6 tox	KLF5 inh	IEC-6 tox confirm
COc1cc(CC(=O)NCc2ccc3c(c2)OCO3)cc(OC)c1OC	-2	-5	5	6	-4	-28	·
O=C(NCc1cccnc1)c1ccc([N+](=O)[O-])o1	1	7	-6	-117	32*	-17	16
Cc1[nH]c2ccc(-c3n[nH]c(=S)n3-c3ccccc3)cc2c1C	-2	-15	3	6	49*	-32	32*
COc1ccc2cc1Oc1ccc(cc1)CC1c3c(cc(OC)c4c3Oc3cc5c(cc3O4)CCNC5C2)CCN1C (stereo not given)	-1	·	1	114*	45*	-10	8
COc1ccc(C(=O)CSc2ncnc3nc[nH]c23)cc1	0	·	4	-16	-4	-32	·
CCc1ccc2[nH]c(C(=O)N(C)c3ccc(F)cc3F)cc2c1	·	·	·	-14	-7	-1	·
Cc1cccc(C=Nc2ccccc2C(N)=O)c1	9	1	9	-70	9	13	·
COc1ccc2oc(-c3ccccc3[N+](=O)[O-])cc(=O)c2c1	65*	2	53*	7	44*	-28	48*
Cc1cc(N)n2ncc(-c3ccc(Cl)cc3)c2n1	1	-96	-2	-52	25*	-21	26*
COc1ccc(NS(=O)(=O)c2cc(OC)ccc2NC(=O)c2cc(C)oc2C)cc1	62*	54*	66*	22	45*	33	30*
CN1CCc2c(n(CC(O)CNCc3ccccc3)c3ccccc23)C1=O (stereo not given)	1	-12	-6	39	9	14	·
COc1cccc(NC(=O)C2Cc3ccccc3CN2C(=O)c2ccco2)c1 (stereo not given)	·	·	·	-94	4	-32	·
CCOC(=O)c1[nH]c(C)c(C(=O)Nc2ccccc2F)c1C	68*	62*	62*	-54	47*	5	46*
CCOc1ccc(-n2ccc(=O)c(C(=O)Nc3ccc(S(=O)(=O)Nc4ncccn4)cc3)n2)cc1	·	·	·	0	4	-5	·
COc1cc(Cl)ccc1OCc1cc(C(=O)NCc2cc(C(C)C)no2)no1	·	·	·	-147	5	-103	·
CCC1=Nc2cc(C(=O)NCC3CCCO3)ccc2Sc2ccc(Br)cc21 (stereo not given)	-1	17	15	-59	28*	9	31*
COc1c(OC)c(O)c2c(=O)cc(-c3c(O)cccc3O)oc2c1OC	3	10	37*	-64	23*	-5	3
CCOc1ccc(S(=O)(=O)NCc2cccnc2)cc1NC(=O)c1ccccc1F	·	·	·	-43	33*	26	7
COc1ccc(C(=O)Cc2cc(OC)c(OC)cc2C(=O)c2ccccc2F)cc1OC	3	-28	8	6	1	3	·
Cc1cc(C)c(NC(=S)N2CCC(N(C)CC3CCCO3)CC2)c(C)c1 (stereo not given)	-7	16	2	-46	27*	-3	-7
COc1ccc(S(=O)(=O)NCC(c2ccc3c(c2)OCO3)N2CCN(c3ccccc3)CC2)cc1 (stereo not given)	·	·	·	-1	·	·	·
COc1cc(OC)c2cc[nH]c2c1	-4	-11	0	15	1	0	·
COCCn1c(C)cc(C(=O)COC(=O)c2cc3c(s2)CCC3)c1C	-3	-18	4	-78	-2	2	·
O=C(O)CCC(=O)Nc1ccc(C(=O)OC2CCCCC2)cc1	2	17	5	49	4	-19	·
Cc1ccc(C(=O)NC(C#N)=C(Cl)Cl)cc1	11	58*	-4	-191	70*	-16	19
SMILES	Ba/F3 V617F tox	APP transl inh	BaF3 parental	aSyn 5UTR inh	IEC-6 tox	KLF5 inh	IEC-6 tox confirm
CCOC(=O)c1ccc(NC(=O)c2nc(S(=O)(=O)Cc3ccccc3)ncc2Cl)cc1	·	·	·	?	50*	23	16
COc1ccc(C(Nc2cc(C)ccn2)c2ccc3ccc(C)nc3c2O)cc1 (stereo not given)	-3	·	3	4	4	-14	·
CC(Oc1ccccc1)C(=O)Nc1ccc(C(N)=O)cc1 (stereo not given)	-2	-10	0	-16	4	6	·
Cn1cccc1/C=C1\SC(=Nc2ccc(O)cc2)NC1=O	89*	·	87*	-47	90*	46	66*
CC1=Nc2cc(C(=O)NCCN3CCOCC3)ccc2Sc2c(C)ccc(C)c21	·	·	·	50	33*	14	32*
CCCc1cc(NCc2ccccn2)n2nc(C)c(-c3ccccc3)c2n1	9	·	3	-8	47*	-37	13
COc1cccc(CNc2ncc(C(=O)Nc3cc(OC)c(OC)c(OC)c3)c(C)n2)c1	·	·	·	-22	30*	22	12
COc1ccc(S(=O)(=O)N2CCc3ccccc32)cc1C(=O)Nc1ccc(C(N)=O)cc1	·	·	·	-9	·	·	·
CC(C)NCC(O)Cn1c2c(c3ccccc31)CCc1c-2cnn1-c1ccccc1 (stereo not given)	88*	87*	79*	108*	75*	22	73*
COc1cccc(-n2nc(C#N)c(Cl)cc2=O)c1	8	91*	-10	17	28*	12	29*
COc1ccc(N2CC(C(=O)NC3CCCCC3)CC2=O)cc1 (stereo not given)	·	·	·	-1	0	-24	·
c1ccc2c(-c3csc(-c4ccncc4)n3)c[nH]c2c1	-2	-31	16	-141	82*	-109	93*
CC(=O)/C(C#N)=C1\NC(=O)C(Cc2ccc(F)cc2)S1 (stereo not given)	3	·	2	-12	72*	-12	48*
Cc1cc(C)cc(NC(=O)CCn2c(=O)c3cccn3c3ccccc32)c1	·	·	·	-3	40*	31	37*
NC(=O)N/N=C\c1cc(Br)ccc1O	-4	-3	3	17	2	-3	·
O=[N+]([O-])c1cc(CN2CCOCC2)c2cccnc2c1O	5	5	8	·	-6	-1	·
COc1ccc(S(=O)(=O)N2CCCCC2)cc1NCC(=O)Nc1ccc(C)cc1	3	·	9	-12	32*	-10	18
CSc1ccc(CNC(=O)Cc2ccc(NC(=O)C3=C(C)OCCS3)cc2)cc1	·	·	·	-153	27*	-40	35*
ClC(Cl)(Cl)c1nc2ccccc2n2nncc12	·	·	·	29	82*	31	31*
O=C(NC1=C(Nc2ccc(F)cc2)C(=O)c2ccccc2C1=O)c1ccc(Cl)cc1	-3	5	-1	-57	4	0	·
O=C(O)c1ccc(N/N=C/C=C/c2ccccc2[N+](=O)[O-])cc1	4	-113	-1	-127	24*	-135	39*
COC(=O)C1=C(NC(C)=O)CCS1	7	5	8	5	23*	-22	4
COc1ccc(C(=O)c2ccc(OC)cc2OC)cc1	3	·	-2	-31	25*	28	14

Screening data (PubChem BioAssay)
